The values that follow come from PubChem BioAssay (NCI).

About 79,000 compounds went through this panel and 15% of them were active in at least one assay; those are over-represented in the sample as a whole. A number with no mark means an inactive call. Activity calls are given as the source filed them. No stated cut-off is given here; in the data, active means growth inhibition above about 70%; inactive means the rest.

Assay [1] is described as follows: NCI Yeast Anticancer Drug Screen. Data for the rad50 strain (AID 155).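 Further: 0% = growth of vehicle-only cultures of the same strain.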 To be noted: S. cerevisiae rad50 strain growth inhibition; at 50.0 µM; hits give high values. A digest of the protocol: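 Yeast carrying a defined DNA repair defect were exposed to test compounds, and growth was compared with vehicle-treated controls to give percent inhibition.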
Assay [2] is described as follows: NCI Yeast Anticancer Drug Screen. Data for the mec2-1 strain (AID 157). To be noted: S. cerevisiae mec2-1 strain, at 50.0 µM, hits give high values. A digest of the protocol:
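Test agents were screened against the mec2-1 yeast strain, with defined DNA repair or cell cycle alteration. Growth was scored as inhibition against vehicle-only controls.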

A short description of assay [3]: NCI Yeast Anticancer Drug Screen. Data for the sgs1 mgt1 strain (AID 161).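 Further: 0% = growth of cultures given vehicle only.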 The settings on record: S. cerevisiae sgs1 mgt1 strain, at 50.0 µM, hits give high values. A digest of the protocol:
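Mutant yeast exposed to compound; growth scored against vehicle-only wells.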

A short description of assay [4]: NCI Yeast Anticancer Drug Screen. Data for the cln2 rad14 strain (AID 165).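 Further: 0% = growth equal to vehicle treated cultures.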 The settings on record: S. cerevisiae cln2 rad14 strain, at 50.0 µM, hits give high values. A digest of the protocol:
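Growth of compound-exposed yeast (cln2 rad14 genotype) measured and expressed as inhibition relative to vehicle.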

Assay [5] is described as follows: NCI Yeast Anticancer Drug Screen. Data for the bub3 strain (AID 167). The settings on record: S. cerevisiae bub3 mutant strain, at 50.0 µM, hits give high values. In short, it runs like this: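 Compounds were applied to a genetically altered yeast strain carrying a cell-cycle control defect. Growth inhibition was scored against vehicle-treated controls.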
Assay [6] in a line: NCI Yeast Anticancer Drug Screen. Data for the mlh1 rad18 strain (AID 175). To be noted: S. cerevisiae mlh1 rad18 strain growth inhibition; at 50.0 µM; hits give high values. In short, it runs like this: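 In this whole-cell yeast screen, a strain with altered DNA damage repair is challenged with compound, and its growth is measured against matched vehicle-treated controls.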

Regarding `COC(=O)C1C2C=CC(C1C(=O)O)C1C(Br)=C(Br)C21` (stereo not given), the growth inhibition in assay [1] was 20.4%; in assay [2], 10.9%; in assay [3] it was -8.05%; in assay [4], -10.1%; in assay [5], 1.9%; in assay [6], -8.45%.

Take `CC(=O)N(C(C)=O)C(CS)C(=O)O` (stereo not given): the growth inhibition in assay [1] is 4.1%; in assay [2] it was -11.8%; in assay [3], 2.85%; in assay [4], 14.8%; in assay [5], 9.05%; in assay [6], 2.6%.

`CCc1nnc(-c2nsc3ccccc23)s1`: the growth inhibition in assay [1] is 38.5%; in assay [2], -22.9%; in assay [3], 6.4%; in assay [4], -12.8%; in assay [5] it was 15.8%; in assay [6] it was 23.3%.

For `COC(=O)C(C(Br)C(=O)c1ccccc1)C(c1ccccc1)[N+](=O)[O-]` (stereo not given), the growth inhibition in assay [1] is 68.7%; in assay [2], 85.3% (active); in assay [3], 54.1%; in assay [4], 2.3%; in assay [5], 85.9% (active); in assay [6], 94.5% (active).

With `CC(SCc1ccccc1)C(NC(=O)c1ccccc1)C(=O)O` (stereo not given), the growth inhibition in assay [1] was 4.95%; in assay [2], 9.9%; in assay [3] it was -8.3%; in assay [4] it was -0.3%; in assay [5], 10.1%; in assay [6], 7.55%.

Consider `CNC(CCCC1CCCCC1)C(=O)O` (stereo not given), for which the growth inhibition in assay [1] is -2.85%; in assay [2], 5.7%; in assay [3] it was -0.15%; in assay [4], 11.4%; in assay [5] it was 12.8%; in assay [6], -7.35%.

For `Nc1cccc(C(F)(F)F)c1N`, the growth inhibition in assay [1] is -13.6%; in assay [2] it was -15.4%; in assay [3], -6.7%; in assay [4], -24.4%; in assay [5], -13.6%; in assay [6], 8.3%.

On to `COc1ccc(-c2cc(=O)cc(C(N)=O)o2)cc1`, for which the growth inhibition is -1.1% in assay [1]; -1% in assay [2]; 4.6% in assay [3]; -13.8% in assay [4]; 11.2% in assay [5]; 17.2% in assay [6].

As for `COC(=O)/C(C#N)=C\n1c(=S)[nH]c2ccccc21`, the growth inhibition in assay [1] was -14.2%; in assay [2] it was 2.55%; in assay [3] it was -16.4%; in assay [4] it was 17.4%; in assay [5], -4.9%; in assay [6] it was -8.35%.

Regarding `COc1ccc(C(=O)c2c(C(=O)O)ccc3ccccc23)cc1`, the growth inhibition in assay [1] was 9.55%; in assay [2] it was 2.25%; in assay [3], 11.3%; in assay [4], -39.3%; in assay [5], 6.75%; in assay [6] it was -21.5%.

`COc1cc(OC)c2cc(C(=O)c3cccc4ccccc34)c(=O)oc2c1`: the growth inhibition was 1.35% in assay [1]; -22.8% in assay [2]; 9.65% in assay [3]; 16.9% in assay [4]; 19.4% in assay [5]; 13.4% in assay [6].

For `NC(N)=N/N=C/C(=N\N=C(N)N)C(O)CO` (stereo not given), the growth inhibition is 28.9% in assay [1]; -4.45% in assay [2]; 1.85% in assay [3]; 2.4% in assay [4]; 4.85% in assay [5]; -9.1% in assay [6].

On to `CC(C)(C)OC(=O)NC(CCC(=O)OCc1ccccc1)C(=O)NCCCO` (stereo not given), for which the growth inhibition in assay [1] was -11.8%; in assay [2], -35.3%; in assay [3], 8.4%; in assay [4], -9.35%; in assay [5] it was -15.7%; in assay [6] it was 9.8%.

On to `N#Cc1c(-c2ccccc2)cc(-c2ccc(Cl)cc2)[nH]c1=S`, for which the growth inhibition in assay [1] was 5.3%; in assay [2], 8.2%; in assay [3], -19.1%; in assay [4], 20.5%; in assay [5], 42.2%; in assay [6], 4.65%.

Take `C/C=C/C=C/c1nc(C#N)c(N)o1`: the growth inhibition in assay [1] was -7.6%; in assay [2] it was -2.2%; in assay [3], 1.55%; in assay [4] it was 12.7%; in assay [5], 15.3%; in assay [6], -3.55%.

For `CC1OC(c2ccc(Cl)cc2)OC1C` (stereo not given), the growth inhibition was 16.4% in assay [1]; 20.9% in assay [2]; 10.9% in assay [3]; -31.6% in assay [4]; -5.7% in assay [5]; 10.7% in assay [6].

As to `N#C/C(=N/Nc1nc[nH]c1C(N)=O)C(=O)Nc1ccccc1`, the growth inhibition in assay [1] was 8.6%; in assay [2], 20.9%; in assay [3] it was 16.6%; in assay [4], -0.1%; in assay [5] it was -0.6%; in assay [6], 26.1%.

With `CC(C)N(CC(c1ccccc1)C(O)(c1ccccc1)c1ccccc1)C(C)C` (stereo not given), the growth inhibition is 16.1% in assay [1]; 8% in assay [2]; 17.5% in assay [3]; 26.8% in assay [4]; -0.75% in assay [5]; 32.3% in assay [6].

Turning to `C=C(Br)c1ccc2c(c1)OCO2`, the growth inhibition in assay [1] was 30%; in assay [2], 15.7%; in assay [3], 20.9%; in assay [4], 8%; in assay [5] it was 4.05%; in assay [6], -8.55%.

On to `COC1OC(COS(C)(=O)=O)C(OS(C)(=O)=O)C(OS(C)(=O)=O)C1OS(C)(=O)=O` (stereo not given), for which the growth inhibition in assay [1] was -2.8%; in assay [2], -7.05%; in assay [3], -26.4%; in assay [4], -67%; in assay [5], 1.4%; in assay [6], 10.3%.
